From PubChem BioAssay (NCATS)
Records with an inconclusive call do not appear. The source made the active and inactive calls. Unless noted, the call rests on the fitted dose curve; in most records, active means well fitted curve in the direction sought with a large enough effect; inconclusive means small, poorly fitted or top-dose-only effect, or another doubt; inactive means no such curve, though single readings can be large; an effect the other way counts as inactive or inconclusive.

Assays:
[1] = Cell Viability - NIH 3T3 (AID 541); conditions: NIH 3T3 cell viability, qHTS; activity change, negative = cytotoxicity: at 92.2 µM (top of the series); further: nearly all actives have a fitted effect of over 25% in size; further: potency means the concentration at half of the fitted maximal effect;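 on activity change, negative = cytotoxicity: plate controls were DMSO alone for no effect and tamoxifen positive control for full effect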
Method in brief: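 NIH 3T3 mouse embryo fibroblasts (1000 cells/well) were plated in complete medium and treated with compound for 40 hr at 37 °C. Viability was read as intracellular ATP by CellTiter-Glo luminescence; AC50 values came from Hill-equation fits of concentration-response data.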

[2] = Cellular Toxicity (caspase-3) Jurkat (AID 655); conditions: Jurkat caspase-3 activation, luminescence; caspase-3 activation: at 92.2 µM (top of the series), DMSO = 0%, tamoxifen = 100%;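 further: cells exposed to compound for 16 h at 37 °C before reading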
Method in brief: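 Luminescent caspase-3/7 readout (aminoluciferin substrate cleavage) in human T-cell leukemia Jurkat cells after 16 hr compound exposure. Concentration-response normalized to DMSO and 100 uM tamoxifen; AC50 by standard Hill equation.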

[3] = Cellular Toxicity (caspase-3) SHSY5Y (AID 657)
Method in brief: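 Luminescent caspase-3/7 readout (aminoluciferin release) in SH-SY5Y cells after 16 h compound exposure in complete medium. Activity scaled between DMSO basal and 10 uM staurosporine as 100%; concentration-response fitted to Hill equation for AC50.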

[4] = Cellular Toxicity (caspase-3) BJ (AID 658); conditions: Potency: caspase-3 activation;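 further: 0% = DMSO basal and 100% = 10 µM staurosporine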
Method in brief: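 Readout: Caspase-Glo 3/7 luminescence increase in BJ cells after 16 hr treatment at 37 °C. Staurosporine and tamoxifen served as positive controls; AC50 values came from Hill modelling of data normalized to DMSO and 10 uM staurosporine.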

[5] = Cellular Toxicity (caspase-3) MRC-5 (AID 659);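 further: 0% = DMSO basal and 100% = 10 µM staurosporine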
Method in brief: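 Concentration-dependent caspase 3/7 activation is measured in human normal lung fibroblasts (MRC-5) following 16-hour treatment. AC50 values come from standard Hill-equation modeling of luminescence normalized to DMSO and 10 uM staurosporine.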

[6] = Cellular Toxicity (caspase-3) SK-N-SH (AID 661); conditions: SK-N-SH caspase-3 activation, qHTS; caspase-3 activation: at 91.7 µM (top of the series), DMSO as zero, staurosporine as full; further: potency means the concentration at half of the fitted maximal effect;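 on caspase-3 activation: 0% = DMSO basal and 100% = 10 µM staurosporine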
Method in brief: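 SK-N-SH human neuroblastoma cells (1500/well) were treated with compounds for 16 hr at 37 °C in complete medium; caspase 3/7 activity was read by Caspase-Glo luminescence. AC50 came from Hill fits of data normalized to DMSO and 10 uM staurosporine.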

[7] = Cellular Toxicity (caspase-3) Hek293 (AID 664); conditions: HEK293 caspase-3 activation, DMSO = 0%, 100 µM tamoxifen = 100%; at 92.2 µM (top of the series);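 further: cells exposed to compound for 16 h at 37 °C before readout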
Method in brief: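 HEK293 cells were exposed to compounds in complete medium for 16 hr at 37 °C, then caspase-3/7 activity was read by Caspase-Glo 3/7 luminescence after 20 min at room temperature. Data normalized to DMSO and 100 uM tamoxifen; AC50 from Hill fits.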

[8] = Cellular Toxicity (caspase-3) NIH 3T3 (AID 666);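 further: caspase signal read after 16 h compound exposure; 0% = DMSO basal and 100% = 100 µM tamoxifen stimulation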
Method in brief: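 Mouse NIH 3T3 fibroblasts (1000 cells/well) were treated with compound for 16 hr at 37°C in complete medium; caspase-3/7 activity was read by Caspase-Glo luminescence. Normalized to DMSO and 100 uM tamoxifen; AC50 from Hill fits.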

[9] = Cell Viability - LYMP1-002 - Assay at 16 hr (AID 948); further: potency means the concentration at half of the fitted maximal effect;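 on activity change, negative = cytotoxicity: 0% = DMSO alone and full effect = 92 µM tetraoctylammonium bromide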
Method in brief: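 LYMP1-002 human lymphoblastoid cells, 2500/well; 5 hr 37 C; cpd 16 hr 37 C; CellTiter-Glo 30 min RT; luminescence (ATP). Concentration-response, Hill-fit AC50. Pos ctrl tetraoctylammonium bromide.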

[10] = MultiTox-Fluor Cytotoxicity Assay - LYMP1-003 - Live Cells (AID 962); further: potency means the concentration at half of the fitted maximal effect
Method in brief: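 LYMP1-003 human lymphoblastoid cells (2500/well) in complete medium were preincubated 5 hr at 37 C, then exposed to compounds for 16 hr at 37 C. Live-cell protease cleavage of GF-AFC read by fluorescence (Ex/Em 405/510); AC50 from Hill fits.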

[11] = Cell Viability - LYMP1-003 - Assay at 24 hr (AID 963); further: potency means the concentration at half of the fitted maximal effect
Method in brief: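 Human lymphoblastoid LYMP1-003 cells (2500/well) were rested 5 hr at 37 C, then exposed to compounds in complete medium for 24 hr at 37 C. Cellular ATP was quantified by CellTiter-Glo luminescence, and AC50 values came from Hill fits of concentration-response data.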

[12] = Cell Viability - LYMP2-003 (AID 965);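 further: cells exposed to compounds for 24 h before reading; nearly all actives have a fitted effect of over 50% in size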; further: potency means the concentration at half of the fitted maximal effect;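 on activity change, negative = cytotoxicity: 0% = DMSO only and full effect = 92 µM tetraoctylammonium bromide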
Method in brief: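 CellTiter-Glo luminescence (cellular ATP) after 24 h compound exposure at 37 C in complete medium; 2500 cells/well, 5 h settling beforehand. Concentration-response fitted to standard Hill equation for AC50. Tetraoctylammonium bromide served as positive control.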

[13] = Cell Viability - LYMP2-009 (AID 968); further: nearly all actives have a fitted effect of over 55% in size; further: potency means the concentration at half of the fitted maximal effect
[14] = Cell Viability - LYMP2-021 (AID 974);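 further: compound exposure lasts 24 hours at 37 °C; nearly all actives have a fitted effect of over 55% in size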; further: potency means the concentration at half of the fitted maximal effect; on activity change, negative = cytotoxicity: on the % scale 0 is the no-effect control and ±100 the full control effect
Method in brief: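 Human lymphoblastoid cells (2500/well) were preincubated 5 hr at 37 C, then exposed to compounds for 24 hr at 37 C in complete medium. Intracellular ATP was read by CellTiter-Glo luminescence; AC50 came from Hill-equation fits of concentration-response data.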

[15] = Cell Viability - LYMP2-007 (AID 979);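 further: cells exposed to compound for 24 h before reading; nearly all actives have a fitted effect of over 60% in size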; further: potency means the concentration at half of the fitted maximal effect;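 on activity change, negative = cytotoxicity: 0% = DMSO only and the negative end = 92 µM tetraoctylammonium bromide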
Method in brief: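 Human lymphoblastoid cells (2500/well) were plated in complete medium, incubated 5 hr at 37 C, then exposed to compounds for 24 hr at 37 C. Intracellular ATP was read by CellTiter-Glo luminescence after 30 min at room temperature; AC50 from Hill fits.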

[16] = Cell Viability - LYMP1-002 - Assay at 24 hr (AID 993); further: potency means the concentration at half of the fitted maximal effect; on activity change, negative = cytotoxicity: on the % scale 0 is the no-effect control and ±100 the full control effect
Method in brief: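 Human lymphoblastoid LYMP1-002 cells, 2500/well in complete medium, were treated with compounds for 24 h at 37 C; intracellular ATP was read by CellTiter-Glo luminescence. AC50 values came from Hill-equation fits of qHTS concentration-response data.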

[17] = Cell Viability - Jurkat (AID 426;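 active means dose-dependent loss of cell ATP signal giving a full or clear fitted curve, ranked by lower potency value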; further: potency means the concentration at half of the fitted maximal effect); conditions: qHTS
Method in brief: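 Jurkat (clone E6-1, human T-cell leukemia) cells, 5000/well in complete medium, were exposed to compound for 40 hr at 37 °C. Viability was read as intracellular ATP by CellTiter-Glo luminescence; AC50 came from Hill fits of concentration-response data.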

[18] = Cell Viability - Hek293 (AID 427;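 active means compounds whose dose-response curve shows a full or clear partial loss of cell viability, called from curve shape rather than a numeric limit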;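 further: potency means the concentration at half of the fitted maximal effect; cells exposed to compound for 40 hours at 37 °C before reading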); conditions: qHTS
Method in brief: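 qHTS, human embryonic kidney (adenovirus-transformed) cells; 40 hr cpd, 37 °C; CellTiter-Glo ATP luminescence. Norm: DMSO = 0, 100 uM tamoxifen = 100% inhibition. Hill-fit AC50.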

[19] = Cell Viability - H-4-II-E (AID 543); further: potency means the concentration at half of the fitted maximal effect; nearly all actives have a fitted effect of over 35% in size
Method in brief: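 Rat hepatoma H-4-II-E cells (1500/well) were plated, incubated 5 hr at 37 °C, then exposed to compounds for 40 hr at 37 °C. Cellular ATP was read by CellTiter-Glo luminescence; AC50 came from Hill-equation fits of concentration-response data.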

[20] = MultiTox-Fluor Cytotoxicity Assay - LYMP1-001 - Dead Cells (AID 946); further: potency means the concentration at half of the fitted maximal effect
Method in brief: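 Seed 2500 LYMP1-001 cells/well, incubate 5 hr at 37 C; add compound, 16 hr at 37 C; add MultiTox-Fluor reagent, 60 min RT; read dead-cell fluorescence Ex/Em=485/520. Normalize to DMSO and 15 uM tetraoctylammonium bromide.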

CO[C@H]1/C=C/O[C@@]2(C)Oc3c(C)c(O)c4c(O)c(c5c(c4c3C2=O)NC2(CCN(CC(C)C)CC2)N=5)=NC(=O)/C(C)=C\C=C\[C@H](C)[C@H](O)[C@@H](C)[C@@H](O)[C@@H](C)[C@H](OC(C)=O)[C@@H]1C
inactive: Potency [2] | Potency [3] | Potency [4] | outcome [5] | caspase-3 activation [6] 5.74% | caspase-3 activation [7] -2.49% | Potency [8] | Potency [9] | Potency [10] | Potency [11] | Potency [12] | Potency [13] | Potency [14] | Potency [15] | Potency [16]
active: Potency [1] 20 µM

c1cc(OCC2CO2)cc(OCC2CO2)c1 (configuration not stated)
inactive: caspase-3 activation [7] 8.84% | Potency [11] | Potency [16]
active: Potency [17] 41.9 µM | Potency [18] 32.9 µM | activity change, negative = cytotoxicity [1] -149% | Potency [19] 39.8 µM | Potency [6] 12.6 µM

Oc1ccc2cc(SSc3ccc4cc(O)ccc4c3)ccc2c1
inactive: Potency [2] | Potency [3] | Potency [4] | outcome [5] | caspase-3 activation [6] 10.2% | caspase-3 activation [7] 15.1% | Potency [8] | Potency [20]
active: Potency [17] 36.7 µM | Potency [18] 46.2 µM | Potency [19] 50.1 µM | Potency [9] 50.1 µM | Potency [11] 50.1 µM | Potency [13] 50.1 µM | Potency [15] 39.8 µM | Potency [16] 50.1 µM

Cc1ccc(S(=O)(=O)Oc2ccc(N=Nc3ccc(-c4ccc(N=Nc5c(O)ccc6cc(S(=O)(=O)O)cc(S(=O)(=O)O)c56)c(C)c4)cc3C)cc2)cc1
inactive: Potency [2] | Potency [3] | Potency [4] | outcome [5] | caspase-3 activation [6] -0.915% | caspase-3 activation [7] -1.72% | Potency [8] | Potency [20] | Potency [12]

O=C1OC(O)C(C(Cl)Cl)=C1Cl (configuration not stated)
active: Potency [17] 21.3 µM | Potency [12] 15.8 µM | Potency [13] 25.1 µM | Potency [14] 20 µM | Potency [15] 25.1 µM
inactive: Potency [4] | outcome [5] | caspase-3 activation [7] 0.823% | Potency [8]

Cc1cc(Nc2ccc(O)cc2)ccc1N
inactive: Potency [3] | Potency [4] | outcome [5] | caspase-3 activation [6] 12.7% | caspase-3 activation [7] -8.9% | Potency [20] | Potency [9] | Potency [10] | Potency [11] | Potency [16]
active: Potency [17] 7.82 µM | Potency [18] 52.8 µM | activity change, negative = cytotoxicity [1] -158% | Potency [19] 39.8 µM | Potency [12] 50.1 µM | Potency [13] 50.1 µM | Potency [14] 50.1 µM | Potency [15] 31.6 µM

c1ccc2c(c1)-c1cccc3c1c-2cc1ccccc13
inactive: Potency [17] > 92 µM | Potency [18] > 92 µM | Potency [2] | Potency [3] | Potency [4] | outcome [5] | caspase-3 activation [6] 2.25% | caspase-3 activation [7] -2.54% | Potency [8] | Potency [20] | Potency [9] | Potency [10] | Potency [11] | Potency [12] | Potency [13] | Potency [14] | Potency [15] | Potency [16]

C=CC(=O)OCCOCCOC(=O)C=C
active: Potency [17] 7.5 µM | Potency [18] 27 µM | Potency [1] 3.16 µM | Potency [19] 20 µM | Potency [20] 50.1 µM | Potency [10] 31.6 µM | Potency [11] 31.6 µM | Potency [12] 12.6 µM | Potency [13] 20 µM | Potency [14] 15.8 µM | Potency [15] 25.1 µM
inactive: outcome [5] | caspase-3 activation [7] 5.92% | Potency [8]

CC(=O)Nc1ccc(C(=O)CCl)cc1
inactive: Potency [2] | Potency [3] | Potency [4] | outcome [5] | caspase-3 activation [6] -5.98% | Potency [8]
active: Potency [17] 2.44 µM | Potency [18] 37.9 µM | Potency [1] 2 µM | Potency [19] 10 µM | Potency [20] 25.1 µM | Potency [9] 25.1 µM | Potency [10] 31.6 µM | Potency [11] 39.8 µM | Potency [12] 6.31 µM | Potency [13] 6.31 µM | Potency [14] 5.01 µM | Potency [15] 6.31 µM | Potency [16] 25.1 µM
